Consider 40 compounds from PubChem BioAssay (Tox21).

Inconclusive results are not listed. Where a call stands in place of a potency, no number is given. Calls of active or inactive are those of the source. Calls follow the shape of the dose curve; as a rule, active = well fitted inhibition curve with a large enough effect in the signal ratio in the repeat runs (not every such curve was filed as active); inconclusive = weak or mixed curves, or effect the other way; inactive = no such curve, though single readings can be large or run the other way; the % refers to the signal ratio.
Potency is read from the fitted curve at half-maximal effect.

The target in this experiment is Estrogen receptor beta (Homo sapiens) (UniProt Q92731). In words: qHTS assay to identify small molecule antagonists of the estrogen receptor beta (ER-beta) signaling pathway (AID 1259378). Conditions: ER-beta-UAS-bla HEK293T, beta-lactamase FRET ratio, 16 h; series mostly up to 92.4 µM. The source says: National Center for Advancing Translational Sciences [NCATS]
Estrogen receptor beta (Homo sapiens), sequence (Q92731 whole entry, looked up): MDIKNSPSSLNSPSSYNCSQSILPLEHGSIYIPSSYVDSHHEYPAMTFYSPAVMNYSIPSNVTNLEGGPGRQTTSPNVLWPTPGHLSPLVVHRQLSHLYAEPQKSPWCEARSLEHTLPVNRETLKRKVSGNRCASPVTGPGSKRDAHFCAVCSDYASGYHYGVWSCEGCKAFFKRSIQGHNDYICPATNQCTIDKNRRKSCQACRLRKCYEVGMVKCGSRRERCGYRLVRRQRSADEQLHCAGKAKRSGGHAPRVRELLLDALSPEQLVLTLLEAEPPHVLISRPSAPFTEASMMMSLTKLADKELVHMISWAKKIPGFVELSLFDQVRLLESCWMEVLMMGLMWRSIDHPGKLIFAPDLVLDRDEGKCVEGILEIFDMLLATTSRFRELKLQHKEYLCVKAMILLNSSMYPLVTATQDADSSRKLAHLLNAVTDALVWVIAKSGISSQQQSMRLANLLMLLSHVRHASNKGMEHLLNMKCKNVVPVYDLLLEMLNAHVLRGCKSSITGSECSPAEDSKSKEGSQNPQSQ
NIH Chemical Genomics Center [NCGC]
U.S. Environmental Protection Agency [EPA]
National Institutes of Environmental Health Sciences [NIEHS]
National Toxicology Program [NTP]
U.S. Food and Drug Administration [FDA]
Estrogen receptor (ER), a nuclear hormone receptor, plays an important role in development, metabolic homeostasis and reproduction. Two subtypes of ER, ER-alpha and ER-beta, have similar expression patterns with some uniqueness in both types. Endocrine disrupting chemicals (EDCs) and their interactions with steroid hormone receptors like ER causes disruption of normal endocrine function. To identify the compounds that inhibit ER signaling, an ER-beta-UAS-bla GripTite cell line (Life Technologies, Madison, WI, USA) containing a beta-lactamase reporter gene under the control of an UAS response element was used to screen Tox21 10K compound library.
Tox21 Assay Protocol Summary:
ER-beta-UAS-bla HEK293T cells were dispensed at 2,000 cells/4 uL of assay medium containing 2% charcoal stripped FBS per well into black wall/clear-bottom 1536-well plates using a Multidrop Combi (ThermoFisher Scientific, Waltham, MA) dispenser. After the assay plates were incubated at a 37C and 5% CO2 for 6 hr, 23 nL of compounds dissolved in DMSO, positive controls or DMSO only was transferred to the assay plate by a Pintool station (Kalypsys, San Diego, CA), followed by addition of 1 uL (1nM as final concentration) of 17-beta-estradiol (E2) in assay medium using a BioRAPTR FRD (Flying Reagent Dispenser, Aurora Discovery, San Diego, CA). The plates were incubated at 37C and 5% CO2 for 16 hr. Then 1 uL of LiveBLAzerTM B/G FRET substrate was added using a Flying Reagent Dispenser, the plates were incubated at room temperature for 2 hours, and fluorescence intensity was measured by an Envision plate reader (PerkinElmer, Shelton, CT).
In the case of `CSC1=N[C@@](C)(c2ccccc2)C(=O)N1Nc1ccccc1`, the Potency is 27.3 µM (active).
Then `CCOP(=S)(OCC)Oc1cc(C)nc(N(CC)CC)n1`, with “inactive”.
For the compound `CC(=O)C(Cl)C(=O)N(C)C` (stereo not given), the Potency result was “inactive”.
As for `Cc1ccn2nc(S(=O)(=O)Nc3c(F)cccc3F)nc2n1`, the Potency result was “inactive”.
To `CC1(C)[C@H](/C=C2\CCSC2=O)[C@@H]1C(=O)OCc1coc(Cc2ccccc2)c1` belongs “inactive”.
Then `CC1CN1` (stereo not given), with “inactive”; and `CCOP(=S)(OCC)SC(CCl)N1C(=O)c2ccccc2C1=O` (stereo not given), with 30.6 µM (active); and `c1ccc(Nc2ccc(Nc3ccccc3)cc2)cc1`, with 0.136 µM (active).
As to `O=Cc1ccccc1`, the Potency result is “inactive”.
As for `CN1[C@@H]2CC[C@H]1CC(O)C2` (stereo not given in full), the Potency result was “inactive”.
Then `CCCCCON=O`, with “inactive”; and `S=C=NCCc1ccccc1`, with 30.7 µM (active); and `c1ccc2nc(N3CCNCC3)ccc2c1`, with “inactive”.
Then `CN/C(=N\[N+](=O)[O-])NCc1cnc(Cl)s1`, with “inactive”.
For `CC(=O)[O][Pb]([c]1ccccc1)([c]1ccccc1)[c]1ccccc1`, the Potency was 0.969 µM (active).
Take `O=C(O)CCCCCCNC1c2ccccc2CCc2ccccc21`: the Potency entry was “inactive”.
To `COP(=O)(OC)Oc1ccc([N+](=O)[O-])cc1` belongs “inactive”.
Then `Oc1cc(Cl)c(Cl)c(Cl)c1Cl`, with 13.4 µM (active).
Take `O=[N+]([O-])c1ccc(Cl)c(Cl)c1Cl`: the Potency entry is “inactive”.
To `O=C(N[C@H]1N=C(c2ccccc2F)c2cccc3c2N(CC3)C1=O)c1cc2ccccc2[nH]1` belongs “inactive”; to `Brc1cccc(-c2ccccc2)c1`, “inactive”.
For `CCC(C)Br` (stereo not given), the Potency entry is “inactive”.
To `ClSC(Cl)(Cl)Cl` belongs “inactive”; to `CNC(=O)/C=C(\C)OP(=O)(OC)OC`, “inactive”; to `COCCC#N`, “inactive”.
Take `CC(Cc1ccc(OCC(=O)O)cc1)NCC(O)c1csc(C(F)(F)F)n1` (stereo not given): the Potency entry is “inactive”.
In the case of `O=C(Cl)c1ccccc1F`, the Potency result was “inactive”.
Then `CCNc1nc(NC(C)C(C)C)nc(SC)n1` (stereo not given), with “inactive”; and `CCC1(CC)C(=O)N=C(O)NC1=O`, with “inactive”; and `CC(C)C(Nc1ccc(C(F)(F)F)cc1Cl)C(=O)OC(C#N)c1cccc(Oc2ccccc2)c1` (stereo not given), with “inactive”.
Turning to `COc1ccc2[nH]cc(CCN(C(C)C)C(C)C)c2c1`, the Potency entry is “inactive”.
Take `Oc1cccc(Cl)c1Cl`: the Potency result is “inactive”.
To `Nc1ccccc1-c1ccccc1` belongs “inactive”; to `CCC[CH2][Sn]([CH2]CCC)([CH2]CCC)[CH2]CCC`, 19.3 µM (active); to `CN`, “inactive”.
To `CC(Cl)CCl` (stereo not given) belongs “inactive”; to `CCC[CH2][Sn]([CH2]CCC)([O]C(C)=O)[O]C(C)=O`, 0.174 µM (active).
For `CNC(=O)CSP(=O)(OC)OC`, the Potency result was “inactive”.
On to `BrCC(Br)(Br)Br`, for which the Potency result was “inactive”.
Consider `CSSC`, for which the Potency entry is “inactive”.
